# Reference: the supplement of paper PMC8728848
# The entries come from a sample that favours the strongest signals as a whole.
# What was measured:
# Test in all cases: glycan array binding signal (z-score within array); higher = stronger binding
# Conditions in all cases: glycan notation: IUPAC condensed, linker removed
# [1] = biological target: GlcNAc(a1-6)Gal(b1-4)GlcNAc
# Method in brief: (§1)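 Glycan array binding is given as a within-array Z-score, which can be read as non-binding when negative. The arrays, 3228 of them, came from the Consortium for Functional Glycomics database and were retained only where the protein sequence was available. Z-scores were averaged across arrays of the same protein sequence at different concentrations or buffers and across linkers.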
# [2] = biological target: GlcNAc(b1-3)Gal(b1-4)GlcNAc(b1-2)[GlcNAc(b1-3)Gal(b1-4)GlcNAc(b1-6)]Man(a1-6)[GlcNAc(b1-3)Gal(b1-4)GlcNAc(b1-2)Man(a1-3)]Man(b1-4)GlcNAc(b1-4)GlcNAc
# Method in brief: as §1
# [3] = biological target: GlcNAc(b1-3)Gal(b1-4)GlcNAc(b1-3)Gal(b1-4)GlcNAc(b1-2)Man(a1-3)[GlcNAc(b1-3)Gal(b1-4)GlcNAc(b1-3)Gal(b1-4)GlcNAc(b1-2)Man(a1-6)]Man(b1-4)GlcNAc(b1-4)[Fuc(a1-6)]GlcNAc
# Method in brief: as §1
# [4] = biological target: GlcNAc(b1-4)Gal(b1-4)GlcNAc
# Method in brief: as §1
# GlcNAc(b1-4)GlcNAc = biological target: GlcNAc(b1-4)GlcNAc
# Method in brief: as §1
# [5] = biological target: GlcNAc(b1-4)GlcNAc(b1-4)GlcNAc(b1-4)GlcNAc(b1-4)GlcNAc
# Method in brief: as §1
# [6] = biological target: Neu5Ac(a2-3)Gal(b1-3)GalNAc(b1-4)[Neu5Ac(a2-3)]Gal(b1-4)Glc
# Method in brief: as §1
# [7] = biological target: Neu5Ac(a2-3)Gal(b1-3)[Fuc(a1-4)]GlcNAc(b1-3)Gal(b1-3)[Fuc(a1-4)]GlcNAc
# Method in brief: as §1
# [8] = biological target: Neu5Ac(a2-3)Gal(b1-4)GlcNAc(b1-2)Man(a1-3)[Neu5Ac(a2-3)Gal(b1-4)GlcNAc(b1-2)Man(a1-6)]Man(b1-4)GlcNAc(b1-4)[Fuc(a1-6)]GlcNAc
# Method in brief: as §1
# [9] = biological target: Neu5Ac(a2-3)Gal(b1-4)GlcNAc6S
# Method in brief: as §1
# [10] = biological target: Neu5Ac(a2-3)[GalNAc(b1-4)]Gal(b1-4)GlcNAc
# Method in brief: as §1
# Neu5Ac(a2-6)Gal(b1-4)Glc = biological target: Neu5Ac(a2-6)Gal(b1-4)Glc
# Method in brief: as §1
# [11] = biological target: Neu5Ac(a2-6)Gal(b1-4)GlcNAc
# Method in brief: as §1
# [12] = biological target: Neu5Ac(a2-6)Gal(b1-4)GlcNAc(b1-2)Man(a1-3)[GlcNAc(b1-2)Man(a1-6)]Man(b1-4)GlcNAc(b1-4)GlcNAc
# Method in brief: as §1
# [13] = biological target: Neu5Ac(a2-6)Gal(b1-4)GlcNAc(b1-2)Man(a1-3)[Neu5Ac(a2-6)Gal(b1-4)GlcNAc(b1-2)Man(a1-6)]Man(b1-4)GlcNAc(b1-4)[Fuc(a1-6)]GlcNAc
# Method in brief: as §1
# [14] = biological target: Neu5Ac(a2-6)Gal(b1-4)GlcNAc(b1-2)[Neu5Ac(a2-6)Gal(b1-4)GlcNAc(b1-4)]Man(a1-3)[GlcNAc(b1-4)][Neu5Ac(a2-6)Gal(b1-4)GlcNAc(b1-2)[Neu5Ac(a2-6)Gal(b1-4)GlcNAc(b1-6)]Man(a1-6)]Man(b1-4)GlcNAc(b1-4)GlcNAc
# Method in brief: as §1
# [15] = biological target: Neu5Ac(a2-6)Gal(b1-4)GlcNAc(b1-3)[Neu5Ac(a2-6)Gal(b1-4)GlcNAc(b1-6)]GalNAc
# Method in brief: as §1
# [16] = biological target: Neu5Ac(a2-6)Gal(b1-4)GlcNAc6S
# Method in brief: as §1
# [17] = biological target: Neu5Ac(a2-6)GlcNAc(b1-4)GlcNAc(b1-4)GlcNAc
# Method in brief: as §1
# [18] = biological target: Neu5Ac(a2-8)Neu5Ac(a2-3)Gal(b1-3)GalNAc(b1-4)[Neu5Ac(a2-8)Neu5Ac(a2-3)]Gal(b1-4)Glc
# Method in brief: as §1
# Neu5Gc(a2-6)GalNAc = biological target: Neu5Gc(a2-6)GalNAc
# Method in brief: as §1
# Fuc(a1-2)Gal = biological target: Fuc(a1-2)Gal
# Method in brief: as §1
# [19] = biological target: Fuc(a1-2)Gal(b1-3)GalNAc(a1-3)[Fuc(a1-2)]Gal(b1-4)GlcNAc
# Method in brief: as §1
# [20] = biological target: Fuc(a1-2)Gal(b1-3)GlcNAc(b1-3)[Neu5Ac(a2-6)Gal(b1-4)GlcNAc(b1-6)]Gal(b1-4)Glc
# Method in brief: as §1
# [21] = biological target: Fuc(a1-2)Gal(b1-4)GlcNAc(b1-2)Man(a1-3)[Fuc(a1-2)Gal(b1-4)GlcNAc(b1-2)Man(a1-6)]Man(b1-4)GlcNAc(b1-4)GlcNAc
# Method in brief: as §1
# [22] = biological target: Fuc(a1-2)Gal(b1-4)GlcNAc(b1-3)[Fuc(a1-3)[Gal(b1-4)]GlcNAc(b1-6)]Gal(b1-4)Glc
# Method in brief: as §1
# [23] = biological target: Fuc(a1-2)Gal(b1-4)GlcNAc(b1-6)GalNAc
# Method in brief: as §1
# [24] = biological target: Fuc(a1-2)[Gal(a1-3)]Gal(b1-4)GlcNAc(b1-6)GalNAc
# Method in brief: as §1
# [25] = biological target: Fuc(a1-2)[GalNAc(a1-3)]Gal(b1-3)GalNAc(b1-3)Gal(a1-4)Gal(b1-4)Glc
# Method in brief: as §1
# [26] = biological target: Fuc(a1-2)[GalNAc(a1-3)]Gal(b1-3)GlcNAc(b1-2)Man(a1-3)[Fuc(a1-2)[GalNAc(a1-3)]Gal(b1-3)GlcNAc(b1-2)Man(a1-6)]Man(b1-4)GlcNAc(b1-4)[Fuc(a1-6)]GlcNAc
# Method in brief: as §1
# [27] = biological target: Fuc(a1-2)[GalNAc(a1-3)]Gal(b1-4)GlcNAc(b1-2)Man
# Method in brief: as §1
# [28] = biological target: Fuc(a1-3)[Gal(b1-4)]GlcNAc(b1-3)Gal(b1-4)[Fuc(a1-3)]GlcNAc
# Method in brief: as §1
# [29] = biological target: Fuc(a1-3)[Gal(b1-4)]GlcNAc(b1-3)GalNAc
# Method in brief: as §1
# [30] = biological target: Fuc(a1-3)[Gal(b1-4)]GlcNAc(b1-6)[Gal(b1-3)GlcNAc(b1-3)]Gal(b1-4)Glc
# Method in brief: as §1
# [31] = biological target: Gal(a1-3)Gal(b1-3)GlcNAc(b1-6)GalNAc
# Method in brief: as §1
# [32] = biological target: Gal(a1-3)[Gal(a1-4)]Gal(b1-4)GlcNAc
# Method in brief: as §1
# Gal(a1-6)Glc = biological target: Gal(a1-6)Glc
# Method in brief: as §1
# Gal(b1-3)GalNAc(b1-3)Gal = biological target: Gal(b1-3)GalNAc(b1-3)Gal
# Method in brief: as §1
# [33] = biological target: Gal(b1-3)GlcNAc(b1-2)Man(a1-3)[Gal(b1-3)GlcNAc(b1-2)Man(a1-6)]Man(b1-4)GlcNAc(b1-4)[Fuc(a1-6)]GlcNAc
# Method in brief: as §1
# [34] = biological target: Gal(b1-3)GlcNAc(b1-3)Gal(b1-4)GlcNAc(b1-6)[Gal(b1-3)GlcNAc(b1-3)]Gal(b1-4)Glc
# Method in brief: as §1
# Gal(b1-4)GlcNAc = biological target: Gal(b1-4)GlcNAc
# Method in brief: as §1
# [35] = biological target: Gal(b1-4)GlcNAc(a1-6)Gal(b1-4)GlcNAc
# Method in brief: as §1
# [36] = biological target: Gal(b1-4)GlcNAc(b1-2)Man(a1-3)[GlcNAc(b1-2)Man(a1-6)]Man(b1-4)GlcNAc(b1-4)GlcNAc
# Method in brief: as §1
# [37] = biological target: Gal(b1-4)GlcNAc(b1-3)[Fuc(a1-3)GlcNAc(b1-6)]Gal(b1-4)Glc
# Method in brief: as §1
# [38] = biological target: Gal(b1-4)GlcNAc(b1-6)Gal(b1-4)GlcNAc
# Method in brief: as §1
# [39] = biological target: Gal3S(b1-4)[Fuc(a1-3)]Glc6S
# Method in brief: as §1
# [40] = biological target: Gal3S(b1-4)[Fuc(a1-3)]GlcNAc
# Method in brief: as §1
# Gal6P(b1-4)GlcNAc = biological target: Gal6P(b1-4)GlcNAc
# Method in brief: as §1
# Gal6S(b1-3)GlcNAc = biological target: Gal6S(b1-3)GlcNAc
# Method in brief: as §1
# Gal6S(b1-4)Glc6S = biological target: Gal6S(b1-4)Glc6S
# Method in brief: as §1
# [41] = biological target: GalNAc(a1-3)GalNAc(b1-3)Gal(a1-4)Gal(b1-4)Glc
# Method in brief: as §1
binder,measurement,setting,value
AT1G15820(NC) (Arabidopsis thaliana) (protein) MAMAVSGAVLSGLGSSFLTGGKRGATALASGVGDAIAPFSFGSLLGTQLLLMGWVESKRWVDFFNPDSQSVEWATPWSKTAENFANYTGDQGYPGGRFFDPLGLAGKNRDGVYEPDFEKLERLKLAEIKHSRLAMVAMLIFYFEAGQGKTPLGALGL,glycan array binding signal (z-score),[1],-0.626
same,glycan array binding signal (z-score),[2],0.582
same,glycan array binding signal (z-score),[3],2.99
same,glycan array binding signal (z-score),[4],0.405
same,glycan array binding signal (z-score),GlcNAc(b1-4)GlcNAc,-0.216
same,glycan array binding signal (z-score),[5],4.7
same,glycan array binding signal (z-score),[6],-0.581
same,glycan array binding signal (z-score),[7],-0.555
same,glycan array binding signal (z-score),[8],-0.329
same,glycan array binding signal (z-score),[9],-0.18
same,glycan array binding signal (z-score),[10],-0.475
same,glycan array binding signal (z-score),Neu5Ac(a2-6)Gal(b1-4)Glc,-0.637
same,glycan array binding signal (z-score),[11],-0.363
same,glycan array binding signal (z-score),[12],-0.052
same,glycan array binding signal (z-score),[13],0.316
same,glycan array binding signal (z-score),[14],-0.4
same,glycan array binding signal (z-score),[15],-0.424
same,glycan array binding signal (z-score),[16],-0.322
same,glycan array binding signal (z-score),[17],-0.481
same,glycan array binding signal (z-score),[18],5.08
same,glycan array binding signal (z-score),Neu5Gc(a2-6)GalNAc,-0.493
"AT1G77380(17) (Arabidopsis thaliana), Q39134 (protein) MVQNHQTVLAVDMPQTGGSKYLDDDGKNKRTGSVWTASAHIITAVIGSGVLSLAWATAQLGWLAGPVVMLLFSAVTYFTSSLLAACYRSGDPISGKRNYTYMDAVRSNLGGVKVTLCGIVQYLNIFGVAIGYTIASAISMMAIKRSNCFHKSGGKDPCHMNSNPYMIAFGLVQILFSQIPDFDQLWWLSILAAVMSFTYSSAGLALGIAQVVVNGKVKGSLTGISIGAVTETQKIWRTFQALGDIAFAYSYSIILIEIQDTVKSPPSEEKTMKKATLVSVSVTTMFYMLCGCMGYAAFGDLSPGNLLTGFGFYNPYWLLDIANAAIVIHLIGAYQVYCQPLFAFIEKQASIQFPDSEFIAKDIKIPIPGFKPLRLNVFRLIWRTVFVIITTVISMLLPFFNDVVGLLGALGFWPLTVYFPVEMYIAQKKIPRWSTRWVCLQVFSLGCLVVSIAAAAGSIAGVLLDLKSYKPFRSEY",glycan array binding signal (z-score),Fuc(a1-2)Gal,2.99
same,glycan array binding signal (z-score),[19],2.89
same,glycan array binding signal (z-score),[20],-0.856
same,glycan array binding signal (z-score),[21],-0.43
same,glycan array binding signal (z-score),[22],2.76
same,glycan array binding signal (z-score),[23],-0.513
same,glycan array binding signal (z-score),[24],-0.886
same,glycan array binding signal (z-score),[25],4.03
same,glycan array binding signal (z-score),[26],-0.716
same,glycan array binding signal (z-score),[27],1.32
same,glycan array binding signal (z-score),[28],-0.28
same,glycan array binding signal (z-score),[29],0.285
same,glycan array binding signal (z-score),[30],2.75
same,glycan array binding signal (z-score),[31],-0.733
same,glycan array binding signal (z-score),[32],3.09
same,glycan array binding signal (z-score),Gal(a1-6)Glc,-0.766
same,glycan array binding signal (z-score),Gal(b1-3)GalNAc(b1-3)Gal,-0.955
same,glycan array binding signal (z-score),[33],3.2
same,glycan array binding signal (z-score),[34],1.9
same,glycan array binding signal (z-score),Gal(b1-4)GlcNAc,-0.639
same,glycan array binding signal (z-score),[35],2.75
same,glycan array binding signal (z-score),[36],-0.757
same,glycan array binding signal (z-score),[37],0.166
same,glycan array binding signal (z-score),[38],-0.725
same,glycan array binding signal (z-score),[39],0.338
same,glycan array binding signal (z-score),[40],-0.327
same,glycan array binding signal (z-score),Gal6P(b1-4)GlcNAc,-0.442
same,glycan array binding signal (z-score),Gal6S(b1-3)GlcNAc,-0.519
same,glycan array binding signal (z-score),Gal6S(b1-4)Glc6S,-0.34
same,glycan array binding signal (z-score),[41],-0.209
